Structures can show the parent of a compound that is named as a salt. ± gives the standard deviation of the averaged measurements.
test system: Toxoplasma gondii RH (in HFF); assay: parasite growth relative to the screen mean (all compounds = 100%); higher = less inhibition of parasite growth; settings: 5 µM; 72 h; oxygen 21 %
How it was run: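 Confluent human foreskin fibroblasts in 96-well plates received library compounds by pin transfer at 5 µM final, taken from 10 mM DMSO stocks. Within 2 h the cells were infected with RH β-Gal–GFP Toxoplasma at MOI 1:5 and cultured 72 h at 21% O2. A CPRG β-Gal assay read against in-plate standard curves gave parasite number, and growth is stated relative to the screen mean, where all compounds = 100%, averaged across two screens.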

First: CN1CCC(=C2c3ccccc3C=Cc3ccccc32)CC1 [Cyproheptadine hydrochloride]
Second: CN(CCCN1c2ccccc2CCc2ccccc21)CC(=O)c1ccc(Cl)cc1 [Lofepramine]
The parasite growth of the first is lower: 12.1 ± 16% for the first, 185.3 ± 1.1% for the second.

Going from O=C1CCc2c(ccc3ccccc23)O1 [Splitomicin] to O=C1Cc2c([nH]c3ccc(Br)cc23)-c2ccccc2N1 [Kenpaullone], the parasite growth falls from 149 ± 2.2% to 100 ± 12%.

Compared with O=C(COc1cccc2c(=O)[nH]ccc12)c1ccccc1, CCOc1ccccc1OC(c1ccccc1)C1CNCCO1 (stereo not drawn) [Reboxetine mesylate] is higher in parasite growth: 92.69 ± 0.78% for the first, 102 ± 5.2% for the second.

C1CCC(N=C(NC23CC4CC(CC(C4)C2)C3)N2CCOCC2)CC1 and CO[C@@H]1[C@H](O)[C@@H](CO)O[C@H]1n1cnc2c(NC3CCCCC3)ncnc21 are within error of each other in parasite growth: 100 ± 31% for the first, 103 ± 24% for the second.

Compared with O=c1oc(-c2ccc(C(F)(F)F)cc2)nn1Cc1cc(Cl)ccc1O, CC(CCCCC(=O)Nc1ccc(C(F)(F)F)cc1)NCCc1cnc[nH]1 (stereo not drawn) [HTMT dimaleate] is lower in parasite growth: 146 ± 11% for the first, 95.1 ± 7.2% for the second.

CCOC(=O)C1=C[C@]2(CC)CCCN3CCc4c(n1c1ccccc41)[C@@H]32 [Vinpocetine] and CCCCN1CCCC1CNC(=O)c1cc(C#N)c2ccccc2c1OC (stereo not drawn) [Nafadotride] are within error of each other in parasite growth: 121 ± 10% for the first, 127 ± 15% for the second.

Nc1ncnc2c1ncn2[C@@H]1O[C@H](CO)C[C@H]1O [Cordycepin] and CNC(=O)[C@H]1O[C@@H](n2cnc3c(NCc4cccc(I)c4)nc(Cl)nc32)[C@H](O)[C@@H]1O are within error of each other in parasite growth: 122 ± 20% for the first, 120 ± 28% for the second.

NS(=O)(=O)c1cc2c(cc1Cl)NC(C1CC3C=CC1C3)NS2(=O)=O (stereo not drawn) [Cyclothiazide] and CC1Nc2ccc(Cl)cc2S(=O)(=O)N1 (stereo not drawn) are within error of each other in parasite growth: 118 ± 1.8% for the first, 105 ± 84% for the second.

CCc1cc(Cl)c(OC)c(C(=O)NC[C@@H]2CCCN2CC)c1O [Eticlopride hydrochloride] and N[C@@H](Cc1cc(-c2ccc(Cl)cc2Cl)cc(CP(=O)(O)O)c1O)C(=O)O are within error of each other in parasite growth: 106 ± 11% for the first, 127 ± 26% for the second.

C=CCn1c(=O)n([C@@H]2O[C@H](CO)[C@@H](O)[C@H]2O)c2nc(N)[nH]c(=O)c21 and C[C@@H](NCc1cc(Br)cc2[nH]c(=O)c(=O)[nH]c12)P(=O)(O)O are within error of each other in parasite growth: 116 ± 8.2% for the first, 109 ± 3.7% for the second.

CN(C)C/C=C(/c1ccc(Br)cc1)c1cccnc1 [Zimelidine dihydrochloride] and CSc1cc2c(cc1C(F)(F)F)N(C(=O)Nc1cccnc1)CC2 are within error of each other in parasite growth: 126 ± 4.6% for the first, 122 ± 30% for the second.

CC1(CN2CCC(n3c(=O)[nH]c4ccccc43)CC2)OCc2ccccc2-n2cccc21 (stereo not drawn) and C[C@@H](CN1CCC(Cc2ccccc2)CC1)[C@@H](O)c1ccc(O)cc1 [Ro 25-6981 maleate] are within error of each other in parasite growth: 113 ± 47% for the first, 121 ± 23% for the second.

First: C=C1C(=O)O[C@@H]2/C=C(\C)CC/C=C(\C)CC[C@@H]12 [Costunolide]
Second: CCOC(=O)[C@]12CC1/C(=N\O)c1ccccc1O2 (stereo partly drawn)
The parasite growth of the first is lower: 30.7 ± 25% for the first, 83 ± 23% for the second.

Going from COc1cc2ncnc(Nc3ccc(Cl)cc3F)c2cc1OC to CC(=O)NNC(=O)N1Cc2ccccc2Oc2ccc(Cl)cc21, the parasite growth rises from 28.9 ± 13% to 136 ± 40%.

Going from O=C1NC(=O)c2cc(Nc3ccc(F)cc3)c(Nc3ccc(F)cc3)cc21 to Cn1cc(C2=C(c3cn(CCCSC(=N)N)c4ccccc34)C(=O)NC2=O)c2ccccc21 [Ro 31-8220 mesylate], the parasite growth falls from 171 ± 51% to less than 0%.

Going from CC(C)(Sc1ccc(CCN(CCCCC2CCCCC2)C(=O)NC2CCCCC2)cc1)C(=O)O to Cc1cc(Cn2cnc3c2CC(C(=O)O)N(C(=O)C(c2ccccc2)c2ccccc2)C3)ccc1N(C)C (stereo not drawn), the parasite growth rises from 87.9 ± 17% to 130 ± 23%.

Going from Cc1ccc(Sc2cncc3sc(C(N)=O)cc23)cc1 to NC(=O)c1ccc(-c2nc(-c3ccccn3)c(-c3ccc4c(c3)OCO4)[nH]2)cc1, the parasite growth falls from 148 ± 2.4% to 36.2 ± 32%.

CC(=O)N1CCN(C)CC1 [1-Acetyl-4-methylpiperazine hydrochloride] and OC(CN1CCC(Cc2ccc(F)cc2)CC1)c1ccc(Cl)cc1 (stereo not drawn) [Eliprodil] are within error of each other in parasite growth: 109 ± 40% for the first, 93.6 ± 21% for the second.

Going from O=[N+]([O-])c1cccc2c(Br)[nH]nc12 [3-Bromo-7-nitroindazole] to CCCCCCCCCCCCCCCC(=O)C(F)(F)F, the parasite growth falls from 123 ± 5.8% to 108 ± 7.6%.
